The values below come from PubChem BioAssay (EPA / NIEHS).

The nature of assay [1]: CCTE_Shafer_MEA_dev_correlation_coefficient_mean: CCTE's Neural Network Formation Assay for Mean Correlation Coefficient, Shafer Lab (AID 2284093).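 As to AC50: well mean pairwise spike train correlation integrated as AUC over recording days 5 to 12; potency fitted for loss of correlation relative to DMSO vehicle wells.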 Here is the method:
CCTE_Shafer_MEA_dev assay is conducted using Axion Biosystems 48 well microelectrode array (MEA) plates and Maestro recording system. Each well of the MEA plate contains a grid of 16 microelectrodes embedded in the culture surface. Electrically active cells, such as neurons, can be cultured over the electrodes, and electrical activity in these cells can be recorded extracellularly. The spontaneous firing of neurons is captured from each electrode on a microsecond timescale providing both temporally and spatially precise data. […] The CCTE_Shafer_MEA_dev assay uses primary cultures of rat cortical neurons. Recordings are made on days post-plating 5, 7, 9 and 12. As these cultures mature over time, neural networks develop functional activity and form cohesive networks in which electrical activity can be highly coordinated. CCTE_Shafer_MEA_dev_correlation_coefficient_mean is 1 of 19 assay components of the CCTE_Shafer_MEA_dev assay. It measures the correlation coefficent of spikes (action potential firings) between every pair of electrodes in a well during a recording in a microelectrode array (MEA) using Axion Biosystems Maestro 768 channel amplifier with the AxIS adaptive spike detector. The pairwise correlations are averaged across active electrodes to report a well-mean value. To collapse across multiple recordings made on days post-plating 5, 7, 9 and 12, the trapezoidal area-under-the-curve of the component is calculated.Data from the assay component CCTE_Shafer_MEA_dev_correlation_coefficient_mean was analyzed into 1 assay endpoint. This assay endpoint, CCTE_Shafer_MEA_dev_correlation_coefficient_mean, was analyzed in the negative analysis fitting direction relative to DMSO as the negative control and baseline of activity. Using a type of functional reporter, gain or loss-of-signal activity can be used to understand electrical activity.
On the day prior to culture, each well was coated thoroughly with 150 uL of 0.05% polyethyleneimine (PEI, Sigma Cat P3143) in 50 mM HEPES (Sigma Cat H7523) at a pH of 8. The plate was incubated at 37C for one hour. […]

Assay [2] is described as follows: IUF_NPC1b_proliferation_BrdU_72hr: Leibniz Research Institute for Environmental Medicine (IUF) 72-hour Neural Progenitor Cell Bromodeoxyuridine (BrdU) Proliferation Assay (NPC1b) (AID 2284207). Here is the method: IUF_NPC1 is a cell-based, multiplexed assay that uses hNPC, a human primary neural progenitor cells, with measurements taken at 72 hours after chemical dosing in a 96-well plate. Human neural progenitor cells (hNPC) are generated from human fetal brain cortex at gestational week (GW) 16-19. Grown in suspension culture and under proliferative conditions (proliferation media and growth factors), these cells represent neural progenitor cell proliferation. In the NPC1 assay, hNPC's are exposed to the test compound for 72h. Cell proliferation is assessed as an increase in sphere area using automated phase contrast imaging and as incorporation of Bromodeoxyuridine (BrdU) during DNA synthesis using a luminescence-based cell proliferation ELISA. In parallel, the cell viability is assessed using an alamar blue viability assay and the cytotoxicity using a lactate dehydrogenase dependent membrane integrity assay.IUF_NPC1b_proliferation_BrdU_72hr is one of 4 assay components measured from the IUF_NPC1 assay. […]

A short description of assay [3]: IUF_NPC1a_proliferation_area_72hr: Leibniz Research Institute for Environmental Medicine (IUF) 72-hour Neural Progenitor Cell Proliferation Area Assay (NPC1a) (AID 2284208). In short, it runs like this: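 Spheres of 0.3 mm are plated singly in growth-factor medium and exposed from day 0. After three days at 37C and 5% CO2, sphere area is measured by phase contrast imaging, with activity referenced to DMSO.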

The nature of assay [4]: IUF_NPC1_viability_72hr: Viability Assessment at 72 hours in the Leibniz Research Institute for Environmental Medicine (IUF) Neural Progenitor Cell Proliferation Assay (NPC1) (AID 2284209). In a few lines: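 Each well receives one 0.3 mm progenitor sphere from fetal brain cortex; test chemical is added at plating and left three days. Viability comes from alamar blue fluorescence, multiplexed with LDH and BrdU readouts in the same well.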

A short description of assay [5]: CCTE_Mundy_HCI_Cortical_Synap_Neur_Matur_NeuriteSpotCountPerNeuriteLength: CCTE's Synaptogenesis and Neurite Maturation Assay in rat cortical cells for Neurite Spot Count per Neurite Length, Mundy Lab (AID 2284210). In a few lines: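 Primary rat cortical neurons, compound exposure DIV 7–12, 288.33 h endpoint. Hoechst, anti-MAP2 and anti-synaptophysin labelling; neurite-associated puncta per neurite length scored by automated imaging relative to DMSO controls.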

Assay [6] can be described thus: CCTE_Mundy_HCI_Cortical_Synap_Neur_Matur_BPCount: CCTE's Synaptogenesis and Neurite Maturation Assay in rat cortical cells for Branch Point Count, Mundy Lab (AID 2284211). In a few lines:
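Branch point number is quantified by automated imaging of fluorescently labelled neurites and synapses in rat primary cortical neurons exposed from DIV 7 to DIV 12. Activity is analysed relative to DMSO negative control.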

Assay [7] is described as follows: CCTE_Mundy_HCI_Cortical_NOG_NeuriteCount: CCTE's Neurite Outgrowth Assay in rat cortical cells for Neurite Count, Mundy Lab (AID 2284212).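 Also: cells fixed about two days after chemical exposure began.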 In a few lines: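 Neurite number per cell from high-content imaging of betaIII-tubulin immunostaining, with Hoechst nuclear counterstain.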
Assay [8] in a line: CCTE_Mundy_HCI_Cortical_NOG_NeuriteLength: CCTE's Neurite Outgrowth Assay in rat cortical cells for Neurite Length, Mundy Lab (AID 2284213). Here is the method:
CCTE_Mundy_HCI_Cortical_NOG is a multiplexed, cell-based-readout assay that uses rat primary cortical cells with measurements taken at 50.33 hours after chemical dosing in a microplate: 96-well plate.CCTE_Mundy_HCI_Cortical_NOG_NeuriteLength is one of four components of the CCTE_Mundy_HCI_Cortical_NOG assay. It measures neurite outgrowth related to the neurite length using High Content Imaging of fluorescently labelled markers.[…] Using a type of morphology reporter, loss -of-signal activity can be used to understand developmental effects.
Exposure starts 2 hours post-plating by adding 10 ul of the working solution to 90 ul of media in the wells for a 1/10 dilution. Forty-eight hours after chemical treatment cells are fixed by direct addition of 100 ul of warm (37C) Dulbecco's phosphate buffered saline (DPBS) fixative solution containing 8% paraformaldehyde, 8% sucrose, and 0.1% of 3 mg/ml Hoechst 33342 into each well. Primary antibodies are prepared by dilution in Immunocytochemical Staining Buffer (ISB), 10X Dulbecco's PBS, 0.1% Saponin, 5% Bovine Serum Albumin, 0.5% NaN3 (Sodium Azide) and betaIII-tubulin (rabbit anti-betaIII-tubulin, 1:800) followed by Alexa Fluor-488 secondary (1:500) to label neuronal cell bodies and neurites. A Cellomics ArrayScan VTi HCS Reader is used for automated image acquisition and analysis of neurite outgrowth.

A short description of assay [9]: CCTE_Mundy_HCI_Cortical_Synap_Neur_Matur_NeuriteLength: CCTE's Synaptogenesis and Neurite Maturation Assay in rat cortical cells for Neurite Length, Mundy Lab (AID 2284214). In a few lines:
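Neurite length in rat primary cortical cultures is imaged after MAP2, synaptophysin and Hoechst staining. Dosing starts DIV 7, ending DIV 12; DMSO serves as negative control and baseline.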

Assay [10] is described as follows: CCTE_Mundy_HCI_Cortical_Synap_Neur_Matur_NeuriteSpotCountPerNeuron: CCTE's Synaptogenesis and Neurite Maturation Assay in rat cortical cells for Neurite Spot Count per Neuron Count, Mundy Lab (AID 2284215). In a few lines: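 Rat cortical primary cultures; AraC DIV 5 to arrest glia; dosing + media change DIV 7; fixed DIV 12. Anti-MAP2/anti-synaptophysin, Hoechst nuclei; HCI puncta count per neuron, positive fitting direction vs DMSO.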

Calls of active or inactive are those of the source. The calls were made as follows: active = hit-call score of the fitted dose curve at least 0.9, where 1 is the maximum; inactive = score below 0.9.

Turning to `c1ccc2c(c1)c1cccc3ccc4cccc2c4c31`, in assay [1], the compound was classed as inactive.

In the case of `CN(C)C(=N)N=C(N)N`, the compound was called inactive in assay [1], in assay [2], in [3], in [4], in assay [5] and in assay [7]. For the same compound, the compound was classed as inactive in [8] and in assay [10]. Also, the half-maximal activity concentration (AC50) in assay [6] and in assay [9] was 18.1 µM (active) each time.

In the case of `N#Cc1ccc(CC(=NNC(=O)Nc2ccc(OC(F)(F)F)cc2)c2cccc(C(F)(F)F)c2)cc1`, the AC50 (commonly the concentration at which the activity in the assay is half-maximal) in assay [1] is 2.8 µM (active). The compound was called inactive in assay [2], in assay [3], in assay [4], in assay [5], in [6] and in assay [7]. In addition, the call in assay [8], in [9] and in assay [10] was inactive.
